PubChem BioAssay (EPA / NIEHS)
The source made the active and inactive calls. Rule for the calls: active = hit-call score of the fitted dose curve at least 0.9, where 1 is the maximum; inactive = score below 0.9.

Key:
[1] = BSK_3C_Vis: BioMAP Diversity Plus: 3C Assay for Morphology Visualization (AID 2283025); details: primary human endothelial cells (HUVEC);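 note: fitted both ways so gain or loss versus DMSO counts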;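 for AC50: light microscopy image of cell morphology used as background control; cells imaged 24 h after dosing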
In short: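 Endothelial cells from human umbilical vein were treated with test chemicals for 24 h and inspected by light microscopy for changes in cell conformation.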

[2] = BSK_4H_SRB: Viability Assessment in the BioMAP Diversity Plus: 4H Assay (AID 2283027); details: primary human endothelial cells (HUVEC);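 note: cells exposed to compound for 24 h before staining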;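 for AC50: curves fitted both ways versus DMSO so AC50 may be loss or gain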
In short: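 Human umbilical vein endothelial cells were dosed with chemical and, after 24 h, fixed with 10% TCA, stained with 0.1% sulforhodamine B, and read at 560 nm to give total protein as a cytotoxicity measure. Bidirectional fitting relative to DMSO control.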

[3] = BSK_BE3C_SRB: Viability Assessment in the BioMAP Diversity Plus: BE3C Assay (AID 2283028); details: primary human bronchial epithelial cells
In short: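 Overt cytotoxicity was assessed as total protein in confluent human primary bronchial epithelial cultures 24 h after chemical addition, using 0.1% sulforhodamine B staining read at 560 nm.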

[4] = read-out: Thrombomodulin, THBD (gene 7056); assay: BSK_3C_Thrombomodulin: BioMAP Diversity Plus: 3C Assay for Thrombomodulin Biomarker Activity (AID 2283029); details: primary human endothelial cells (HUVEC); actives raise or lower the signal
In short: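 Thrombomodulin ELISA, human primary HUVEC, 24 h post-dose; data fitted in both directions relative to DMSO.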

[5] = read-out: Urokinase-type plasminogen activator receptor (uPAR), PLAUR (gene 5329); assay: BSK_4H_uPAR: BioMAP Diversity Plus: 4H Assay for Urokinase-type plasminogen activator receptor (uPAR) Biomarker Activity (AID 2283030); details: primary human endothelial cells (HUVEC); actives raise or lower the signal
In short: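 Chemicals are dosed onto human vascular endothelial primary cells (umbilical vein). After 24 h, uPAR is read by ELISA. Gain or loss of signal is fitted relative to DMSO.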

[6] = read-out: Vascular endothelial growth factor receptor 2 (Homo sapiens) (UniProt P35968); assay: BSK_4H_VEGFRII: BioMAP Diversity Plus: 4H Assay for Vascular endothelial growth factor receptor 2 (VEGFR2) Biomarker Activity (AID 2283031); details: primary human endothelial cells (HUVEC); actives raise or lower the signal;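 for AC50: cell-surface VEGFR2 protein level quantified by ELISA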
In short: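 VEGFRII levels on human vascular endothelial primary cells were determined by ELISA at 24 hours post-dosing, with gain- or loss-of-signal fitted against DMSO controls.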

[7] = read-out: Human Leukocyte Antigen - DR isotype (HLADR), HLA-DRA (gene 3122); assay: BSK_BE3C_HLADR: BioMAP Diversity Plus: BE3C Assay for Human Leukocyte Antigen - DR isotype (HLADR) Biomarker Activity (AID 2283032); details: primary human bronchial epithelial cells; actives raise or lower the signal
In short: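 Signal came from an ELISA for HLA-DR in human bronchial epithelial primary cells harvested 24 h after treatment; gain- and loss-of-signal fitting used DMSO controls as reference.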

[8] = read-out: Vascular cell adhesion molecule 1 (VCAM1), VCAM1 (gene 7412); assay: BSK_4H_VCAM1: BioMAP Diversity Plus: 4H Assay for Vascular cell adhesion molecule 1 (VCAM1) Biomarker Activity (AID 2283033); details: primary human endothelial cells (HUVEC); actives raise or lower the signal
In short: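 Endpoint derived from bidirectional fitting against DMSO controls of VCAM-1 ELISA signal in umbilical vein endothelial cells sampled at 24 h following treatment.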

[9] = read-out: Interferon-gamma inducible Protein 10 (IP10), CXCL10 (gene 3627); assay: BSK_BE3C_IP10: BioMAP Diversity Plus: BE3C Assay for Interferon-gamma inducible Protein 10 (IP10) Biomarker Activity (AID 2283034); details: primary human bronchial epithelial cells; actives raise or lower the signal
In short: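 Using primary human bronchial epithelial cultures, the assay captures IP-10 by ELISA one day (24 h) after exposure. Parallel SRB staining of total protein flags overt cytotoxicity. Fits run bidirectionally relative to DMSO.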

[10] = read-out: Monokine induced gamma interferon (MIG), CXCL9 (gene 4283); assay: BSK_BE3C_MIG: BioMAP Diversity Plus: BE3C Assay for Monokine induced gamma interferon (MIG) Biomarker Activity (AID 2283035); details: primary human bronchial epithelial cells; actives raise or lower the signal;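 note: MIG protein measured by ELISA in BE3C cultures after 24 h of dosing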
In short: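 ELISA read-out of MIG in human lung bronchial epithelial primary cultures, 24 h post-dosing. Bidirectional curve fit vs DMSO baseline.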

[11] = read-out: Transforming growth factor beta 1 (TGFb1), TGFB1 (gene 7040); assay: BSK_BE3C_TGFb1: BioMAP Diversity Plus: BE3C Assay for Transforming growth factor beta 1 (TGFb1) Biomarker Activity (AID 2283036;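 note: TGF-b1 protein level measured by ELISA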); details: primary human bronchial epithelial cells; actives raise or lower the signal
In short: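 In this human primary bronchial epithelial system, an ELISA quantified TGF-b1 one day after dosing. Endpoint changes in either direction were fitted relative to DMSO.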

[12] = read-out: Plasminogen activator inhibitor-1 (PAI1), SERPINE1 (gene 5054); assay: BSK_BE3C_PAI1: BioMAP Diversity Plus: BE3C Assay for Plasminogen activator inhibitor-1 (PAI1) Biomarker Activity (AID 2283037); details: primary human bronchial epithelial cells; actives raise or lower the signal
In short: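 PAI-1 biomarker levels in treated human bronchial epithelial cells are determined by ELISA at 24 h. Both increases and decreases relative to DMSO are fitted.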

[13] = read-out: urokinase plasminogen activator (uPA), PLAU (gene 5328); assay: BSK_BE3C_uPA: BioMAP Diversity Plus: BE3C Assay for urokinase plasminogen activator (uPA) Biomarker Activity (AID 2283038); details: primary human bronchial epithelial cells; actives raise or lower the signal;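 note: uPA protein level quantified by ELISA in cell cultures; uPA read one day after compound addition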
In short: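 Measured by ELISA: uPA from human primary bronchial epithelial cells 24 h after chemical treatment. Values derive from bidirectional curve fitting with DMSO serving as negative control. Total protein by SRB staining in parallel wells flagged overt cytotoxicity.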

[14] = read-out: Urokinase-type plasminogen activator receptor (uPAR), PLAUR (gene 5329); assay: BSK_BE3C_uPAR: BioMAP Diversity Plus: BE3C Assay for Urokinase-type plasminogen activator receptor (uPAR) Biomarker Activity (AID 2283039); details: primary human bronchial epithelial cells; actives raise or lower the signal;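 note: uPAR protein level measured by ELISA on the cells; cells exposed to compound for one day before measurement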
In short: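 A uPAR ELISA serves as the readout, taken 24 h after treating primary human bronchial epithelial cells. Responses in either direction are fitted against DMSO, which defines baseline activity.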

[15] = read-out: Interleukin-6 (IL6), IL6 (gene 3569); assay: BSK_CASM3C_IL6: BioMAP Diversity Plus: CASM3C Assay for Interleukin-6 (IL6) Biomarker Activity for (AID 2283040); details: primary human coronary artery smooth muscle cells; actives raise or lower the signal
[16] = read-out: Tissue plasminogen activator (tPA), PLAT (gene 5327); assay: BSK_BE3C_tPA: BioMAP Diversity Plus: BE3C Assay for Tissue plasminogen activator (tPA) Biomarker Activity (AID 2283041); details: primary human bronchial epithelial cells; actives raise or lower the signal
In short: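 Bidirectional curve fitting relative to DMSO defined activity, with tPA detected by ELISA in chemically treated human bronchial epithelial primary cells at 24 hours.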

[17] = read-out: Interleukin-8 (IL8), CXCL8 (gene 3576); assay: BSK_CASM3C_IL8: BioMAP Diversity Plus: CASM3C Assay for Interleukin-8 (IL8) Biomarker Activity (AID 2283042); details: primary human coronary artery smooth muscle cells; actives raise or lower the signal;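 note: IL-8 protein level quantified by ELISA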
[18] = read-out: Human Leukocyte Antigen - DR isotype (HLADR), HLA-DRA (gene 3122); assay: BSK_CASM3C_HLADR: BioMAP Diversity Plus: CASM3C Assay for Human Leukocyte Antigen - DR isotype (HLADR) Biomarker Activity (AID 2283043); details: primary human coronary artery smooth muscle cells; actives raise or lower the signal;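 note: cell-surface HLA-DR protein level quantified by ELISA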
[19] = read-out: Macrophage colony-stimulating factor (MCSF), CSF1 (gene 1435); assay: BSK_CASM3C_MCSF: BioMAP Diversity Plus: CASM3C Assay for Macrophage colony-stimulating factor (MCSF) Biomarker Activity (AID 2283044); details: primary human coronary artery smooth muscle cells; actives raise or lower the signal;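 note: M-CSF protein amount quantified by ELISA after 24 h exposure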
[20] = read-out: Pselectin, SELP (gene 6403); assay: BSK_4H_Pselectin: BioMAP Diversity Plus: 4H Assay for Pselectin Biomarker Activity (AID 2283026); details: primary human endothelial cells (HUVEC); actives raise or lower the signal
In short: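 Human vascular endothelium from umbilical vein; P-selectin measured by ELISA at 24 h post-dose, with cytotoxicity checked by sulforhodamine B total-protein staining in parallel cultures (0.1% SRB after 10% TCA fixation, read at 560 nm).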

Measured: AC50

c1ccc(-c2cccc(-c3ccccc3)c2)cc1
active: [1] 13 µM | [2] 20 µM | [6] 11 µM | [7] 20 µM | [8] 14 µM | [9] 14.4 µM | [16] 6.98 µM
not listed: [20]
inactive: all other assays above

O=C(O)COc1cc(Cl)c(Cl)cc1Cl
inactive: all assays above

N#Cc1cccnc1
inactive: all assays above

Nc1ccc(N)cc1
active: [1] 19.9 µM
inactive: all other assays above

Cc1ccc2nc3sc(=O)sc3nc2c1
active: [1] 9.8 µM | [20] 3.77 µM | [2] 6.96 µM | [5] 6.39 µM | [6] 9.18 µM | [7] 5 µM | [8] 7.39 µM
inactive: all other assays above

Nc1c(Oc2ccccc2)cc(O)c2c1C(=O)c1ccccc1C2=O
active: [12] 2.43 µM
not listed: [20]
inactive: all other assays above

CCOP(=O)(OCC)OC(=CCl)c1ccc(Cl)cc1Cl
active: [1] 37.4 µM | [2] 29.3 µM | [5] 30.8 µM | [6] 28.7 µM | [8] 32 µM | [18] 33.4 µM | [19] 31.7 µM
not listed: [20]
inactive: all other assays above

O=[N+]([O-])c1cccc2ccccc12
inactive: all assays above

O=S(=O)(c1ccc(Cl)cc1)c1cc(Cl)c(Cl)cc1Cl
active: [1] 13.6 µM | [8] 20 µM | [9] 28.6 µM
inactive: all other assays above

CCN(CC)C(=O)C(Cl)=C(C)OP(=O)(OC)OC
inactive: all assays above

CC(C)(C)c1cc([N+](=O)[O-])cc(C(C)(C)C)c1O
active: [2] 0.0719 µM | [4] 0.0473 µM
inactive: all other assays above
